Hit rate of the full screen: of about 5,500 compounds, about 2,000 (36%) were called active. Not shown: some 18% with an inconclusive outcome. Cut-off read from the data, not from the text of the source: active = normalized growth mostly below about 0.91 (no sharp cut-off); inconclusive = no clear call, values can overlap the other calls; inactive = mostly above about 0.92. This is one part of the list.
Assay: chemical genetic growth profiling, strain panel (AID 1159580);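 note: tested at 20 µM; growth read once vehicle control cultures reached saturation at 30 °C; 1 = growth at the plate median or of vehicle wells; lower values mean less growth of the strain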
Conditions: growth OD

Measured: normalized growth

CC1(C)S[C@@H]2[C@H](NC(=O)[C@H](NC(=O)N3CCNC3=O)c3ccccc3)C(=O)N2C1C(=O)O (stereo partly drawn)
inactive: S. cerevisiae deletion strains, locus YJR075W, strain HOC1, active compounds read low 1.01 | S. cerevisiae deletion strains, locus YKL009W, strain mrt4, active compounds read low 0.967 | S. cerevisiae deletion strains, locus YKL068W, active compounds read low 0.979 | S. cerevisiae deletion strains, locus YKL085W, strain MDH1 (second series), active compounds read low 0.998 | S. cerevisiae deletion strains, locus YKL085W, strain MDH1, active compounds read low 0.998 | S. cerevisiae deletion strains, locus YKL160W, strain elf1, active compounds read low 0.957 | S. cerevisiae deletion strains, locus YKL190W, strain CNB1, active compounds read low 0.995 | S. cerevisiae deletion strains, locus YKR001C, strain vps1, active compounds read low 1 | S. cerevisiae deletion strains, locus YKR026C, strain gcn3, active compounds read low 0.999 | S. cerevisiae deletion strains, locus YKR091W, strain srl3, active compounds read low 0.974 | S. cerevisiae deletion strains, locus YLL001W, strain dnm1, active compounds read low 0.957 | S. cerevisiae deletion strains, locus YLL026W, active compounds read low 0.984 | S. cerevisiae deletion strains, locus YLL041C, strain sdh2, active compounds read low 0.983 | S. cerevisiae deletion strains, locus YLR027C, strain aat2, active compounds read low 0.976 | S. cerevisiae deletion strains, locus YLR039C, strain RIC1, active compounds read low 1 | S. cerevisiae deletion strains, locus YLR058C, strain SHM2, active compounds read low 0.989 | S. cerevisiae deletion strains, locus YLR102C, strain apc9, active compounds read low 0.992 | S. cerevisiae deletion strains, locus YLR113W, strain HOG1, active compounds read low 0.956 | S. cerevisiae deletion strains, locus YLR221C, strain rsa3, active compounds read low 0.964 | S. cerevisiae deletion strains, locus YLR258W, strain gsy2, active compounds read low 0.988 | S. cerevisiae deletion strains, locus YLR262C, strain YPT6 (second series), active compounds read low 0.958 | S. cerevisiae deletion strains, locus YLR262C, strain YPT6, active compounds read low 0.98 | S. cerevisiae deletion strains, locus YLR268W, strain sec22, active compounds read low 0.993 | S. cerevisiae deletion strains, locus YLR320W, strain mms22, active compounds read low 0.956 | S. cerevisiae deletion strains, locus YLR330W, strain CHS5, active compounds read low 0.997 | S. cerevisiae deletion strains, locus YLR342W, strain FKS1 (second series), active compounds read low 1.01 | S. cerevisiae deletion strains, locus YLR342W, strain FKS1, active compounds read low 0.993 | S. cerevisiae deletion strains, locus YLR357W, strain rsc2, active compounds read low 0.977 | S. cerevisiae deletion strains, locus YLR370C, strain arc18, active compounds read low 0.98 | S. cerevisiae deletion strains, locus YLR371W, strain rom2, active compounds read low 0.997 | S. cerevisiae deletion strains, locus YLR384C, strain iki3, active compounds read low 0.976 | S. cerevisiae deletion strains, locus YLR418C, strain cdc73, active compounds read low 0.995 | S. cerevisiae deletion strains, locus YML016C, strain PPZ1, active compounds read low 1 | S. cerevisiae deletion strains, locus YML032C, strain rad52, active compounds read low 1.01 | S. cerevisiae deletion strains, locus YML120C, strain ndi1, active compounds read low 0.959 | S. cerevisiae deletion strains, locus YML124C, strain tub3, active compounds read low 0.996 | S. cerevisiae deletion strains, locus YMR058W, strain fet3, active compounds read low 0.973 | S. cerevisiae deletion strains, locus YMR078C, strain ctf18, active compounds read low 0.98 | S. cerevisiae deletion strains, locus YMR125W, strain sto1, active compounds read low 1 | S. cerevisiae deletion strains, locus YMR129W, active compounds read low 0.991 | S. cerevisiae deletion strains, locus YMR205C, strain PFK2, active compounds read low 0.954 | S. cerevisiae deletion strains, locus YMR223W, strain ubp8, active compounds read low 0.962 | S. cerevisiae deletion strains, locus YMR231W, strain pep5, active compounds read low 0.985 | S. cerevisiae deletion strains, locus YMR307W, strain GAS1, active compounds read low 1.08 | S. cerevisiae deletion strains, locus YNL067W, strain RPL9B, active compounds read low 1.02 | S. cerevisiae deletion strains, locus YNL071W, strain lat1, active compounds read low 0.989 | S. cerevisiae deletion strains, locus YNL128W, strain TEP1, active compounds read low 0.991 | S. cerevisiae deletion strains, locus YNL183C, strain NPR1, active compounds read low 0.942 | S. cerevisiae deletion strains, locus YNL209W, strain ssb2, active compounds read low 0.989 | S. cerevisiae deletion strains, locus YNL233W, strain BNI4, active compounds read low 1.04 | S. cerevisiae deletion strains, locus YNL248C, strain rpa49, active compounds read low 0.993 | S. cerevisiae deletion strains, locus YNL250W, strain rad50, active compounds read low 0.975 | S. cerevisiae deletion strains, locus YNL271C, strain bni1, active compounds read low 1 | S. cerevisiae deletion strains, locus YNL298W, strain CLA4, active compounds read low 0.978 | S. cerevisiae deletion strains, locus YNL307C, strain MCK1, active compounds read low 0.994 | S. cerevisiae deletion strains, locus YNL322C, strain KRE1 (second series), active compounds read low 0.983 | S. cerevisiae deletion strains, locus YNL322C, strain KRE1, active compounds read low 0.993 | S. cerevisiae deletion strains, locus YNR049C, strain mso1, active compounds read low 0.975 | S. cerevisiae deletion strains, locus YNR052C, strain pop2, active compounds read low 0.986 | S. cerevisiae deletion strains, locus YOL006C, strain TOP1, active compounds read low 1.04 | S. cerevisiae deletion strains, locus YOL012C, strain htz1 1.4 | S. cerevisiae deletion strains, locus YOL147C, strain pex11, active compounds read low 0.985 | S. cerevisiae deletion strains, locus YOR001W, strain rrp6, active compounds read low 0.981 | S. cerevisiae deletion strains, locus YOR061W, strain CKA2, active compounds read low 1 | S. cerevisiae deletion strains, locus YOR069W, strain VPS5, active compounds read low 0.988 | S. cerevisiae deletion strains, locus YOR070C, strain gyp1, active compounds read low 0.992 | S. cerevisiae deletion strains, locus YOR080W, strain dia2, active compounds read low 0.969 | S. cerevisiae deletion strains, locus YOR083W, strain WHI5, active compounds read low 0.957 | S. cerevisiae deletion strains, locus YOR106W, strain vam3, active compounds read low 0.951 | S. cerevisiae deletion strains, locus YOR136W, strain idh2, active compounds read low 0.996 | S. cerevisiae deletion strains, locus YOR144C, strain elg1, active compounds read low 1.01 | S. cerevisiae deletion strains, locus YOR184W, strain ser1, active compounds read low 0.991 | S. cerevisiae deletion strains, locus YOR231W, strain MKK1, active compounds read low 0.975 | S. cerevisiae deletion strains, locus YOR265W, strain rbl2, active compounds read low 0.983 | S. cerevisiae deletion strains, locus YOR270C, strain vph1, active compounds read low 0.968 | S. cerevisiae deletion strains, locus YOR290C, strain snf2, active compounds read low 0.936 | S. cerevisiae deletion strains, locus YOR316C, strain cot1, active compounds read low 0.99 | S. cerevisiae deletion strains, locus YPL051W, strain arl3, active compounds read low 0.99 | S. cerevisiae deletion strains, locus YPL078C, strain atp4, active compounds read low 0.974 | S. cerevisiae deletion strains, locus YPL106C, strain sse1, active compounds read low 0.944 | S. cerevisiae deletion strains, locus YPL240C, strain hsp82, active compounds read low 0.985 | S. cerevisiae deletion strains, locus YPL256C, strain CLN2, active compounds read low 0.955 | S. cerevisiae deletion strains, locus YPR119W, strain clb2, active compounds read low 0.997 | S. cerevisiae deletion strains, locus YPR141C, strain kar3, active compounds read low 0.989 | S. cerevisiae deletion strains, locus YPR163C, strain tif3, active compounds read low 0.975 | S. cerevisiae deletion strains, locus YPR167C, strain met16, active compounds read low 0.985 | S. cerevisiae deletion strains, strain wtn01, active compounds read low 1 | S. cerevisiae strains, strain wild type, active compounds read low 1
